Screening data deposited in PubChem by National Center for Advancing Translational Sciences (NCATS).
Sampled rows, rich in hits. Any-hit rate of the full collection: about 12%.
HP1b chromo inh = inhibitors of HP1-beta chromodomain binding to methylated histone tails; P83916; AlphaScreen HP1-beta / biotin-H3K9me3 peptide binding; 390,000 tested, 0.56% active; Potency, µM (titrated, usually from 114 µM), inactives show top-dose activity change, negative = inhibition, actives largely listed as inhibitors; AID 540317; also: potency is read from the fitted curve at half-maximal effect; nearly all actives have a fitted effect of over 70% in size
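AlphaScreen: HP1-beta (50 nM) preformed 30 min with biotin-H3(1-18)K9me3 peptide (50 nM) in PBS pH 7.4, 0.01% Tween-20. Compound added for 30 min at RT, then streptavidin donor/nickel chelate acceptor beads (10 ug/mL) for 30 min.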
PI5P4K alpha inh = PI5P4K alpha (human) kinase inhibition | P48426 | PI5P4Kalpha enzyme, ADP-Glo luminescence, 60 min; hits give low values | max response, % | 330,000 tested, 1.2% active; active = max response of -50% or lower; inconclusive = between -30% and -50%; inactive = -30% or higher; also: value at the top dose of about 77 µM; % is scaled to controls: 0 for no effect and ±100 for the full control effect
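ADP-Glo luminescence end-point after a 60 min room-temperature kinase reaction. PI5P4Kalpha and substrate in HEPES pH 7.4 buffer with EGTA, 0.1% CHAPS and 5% DMSO; ATP at 5 microM final.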
PLK1 PBD inh = PLK1 (human) polo-box domain binding inhibition; Potency, µM, inactives show max response, negative = inhibition, most hits filed as inhibitors; 360,000 tested, 2.8% active; Plk1 PBD binding of FITC phosphopeptide, fluorescence polarization; also: potency is read from the fitted curve at half-maximal effect; series mostly up to about 57 µM; % is scaled to controls: 0 for no effect and ±100 for the full control effect; nearly all actives have a fitted effect of over 65% in size
G9a block = G9a (human) methyltransferase inhibition. Q96KQ7. G9a H3K9 monomethylation, AlphaScreen, 2 h. Potency, µM (top dose mostly 102 µM), inactives show at the highest dose activity, negative = inhibition, actives largely listed as inhibitors. 350,000 tested, 8.8% active. AID 504332; also: potency is read from the fitted curve at half-maximal effect; % is scaled to controls: 0 for no effect and ±100 for the full control effect; nearly all actives have a fitted effect of over 75% in size
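Compounds were preincubated with 20 nM G9a for 15 min, after which biotinylated H3K9 peptide (500 nM) and SAM (20 uM) started a 2 h room-temperature reaction. Monomethylated product was quantified by antibody-based AlphaScreen chemiluminescence.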
BAZ2B inh = BAZ2B (human) inhibition; Q9UIF8; AlphaScreen BAZ2B-H3K14Ac peptide displacement; Potency, µM (doses to about 114 µM), without a hit: at the highest dose activity change, negative = inhibition, most hits filed as inhibitors; 360,000 tested, 4.4% active; AID 504333; also: potency is read from the fitted curve at half-maximal effect; % is scaled to controls: 0 for no effect and ±100 for the full control effect; nearly all actives have a fitted effect of over 60% in size
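Compounds, titrated to a top concentration of 110 uM, were incubated 30 min at room temperature with preformed BAZ2B/acetyl-K14 H3 peptide complex (50 nM each). Proximity signal was measured by AlphaScreen after 20 min with beads.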
JMJD2A Tudor inh = blocks the human JMJD2A Tudor domain | O75164 | AlphaScreen JMJD2A-Tudor / H3K4me3 peptide binding | Potency, µM (series often up to 114 µM), for inactives: top-dose activity change, negative = inhibition, usual class: inhibitors | 390,000 tested, 4.4% active; also: potency is read from the fitted curve at half-maximal effect; % is scaled to controls: 0 for no effect and ±100 for the full control effect; nearly all actives have a fitted effect of over 50% in size
Starred values were filed as active, the others as inactive; ? = inconclusive; . = not tested or not shown; [ ] = another dose, or the depositor's remark. Unless noted, calls follow the shape of the dose curve; as a rule, active = well fitted curve in the direction sought with a large enough effect; inconclusive = small, poorly fitted or top-dose-only effect, or another doubt; inactive = no such curve, though single readings can be large; an effect the other way counts as inactive or inconclusive.

SMILES	HP1b chromo inh	PI5P4K alpha inh	PLK1 PBD inh	G9a block	BAZ2B inh	JMJD2A Tudor inh
Fc1ccc(-c2ccc3c(c2)C2CC3CCN2Cc2ccc3c(c2)OCO3)cc1 (configuration not stated)	-14.1%	1.1	4.8%	.	.	-31.5%
COc1ccc(/C=C2\SC(=S)N(N3C(=O)CCC3=O)C2=O)cc1O	-7.8%	?	-14.1%	8.91µM*	?	-12.4%
COc1ccc([C@]23Cc4cc(OC)c(OC)cc4C(O2)c2c(cc(C)n(Cc4ccccc4)c2=O)O3)cc1	.	.	.	-4.2%[2.33 µM]	11.2µM*	.
CCCCc1nc2ccccc2c(NC(=O)CNC(C)(C)C)c1CCC	-21.4%	5.6	-11.0%	8.91µM*	50.1µM*	10µM*
C#CCOCCOCCOCCNc1nc(N2CCN(C(=O)Cn3cc(CCO)nn3)CC2)nc(N2CCN(C(=O)Cn3cc(CCCCN)nn3)CC2)n1	19.0%	0.2	-6.9%	.	.	-13.8%
O=C(OCc1ccccc1)N1CCC2CC1c1c2cccc1N1CCOCC1 (configuration not stated)	.	6.7	-14.2%	.	.	.
CCNc1nc(NCC)n2c(SCC(=O)Nc3ccc(F)cc3[N+](=O)[O-])nnc2n1	2.0%	-7.1	-10.4%	30.0%[12.7 µM]	-24.5%	-27.0%
Oc1ccc(/C=N/NC(=S)N/N=C/c2ccc(O)cc2)cc1	-5.1%	-51.0*	-22.6%	?	-21.1%	-21.3%[11.4 µM]
Cc1ccc(-c2ccccc2)n1-c1cccc(C(=O)O)c1	-5.9%	0.5	-11.6%	50.1µM*	-35.4%	?
CCS(=O)(=O)C1=NSC2=NC(=O)/C(=C\c3ccc(OS(=O)(=O)c4ccccc4)c(OC)c3)C(=N)N21	-5.3%[57 µM]	-66.6*	26.7µM*	39.8µM*	50.1µM*	56.2µM*
CCN(CCNC(=O)C1CCN(Cc2nc(-c3ccc(Cl)cc3)oc2C)CC1)c1ccccc1	?	-1.1	-0.9%	?	14.1µM*	50.1µM*
O=C(CSc1nnc(C2CC2)n1C1CC1)c1cc(F)ccc1F	19.4%	2.2	-17.2%	?	5.0%	-6.9%
COc1ccc(/C=C/C(=O)OCCC(C)C)cc1	.	.	.	85.5%[59 µM]	.	.
Cc1c(Br)c([N+](=O)[O-])nn1CCCC(=O)Nc1sc2c(c1C#N)CCC2	?	-27.0	5.32µM*	?	?	50.1µM*
O=C(/C=C/c1ccc(F)cc1)NC(=S)NNC(=O)c1cnccn1	2.2%	0.1	-5.5%	50.1µM*	2.82µM*	7.94µM*
CC1=CCC(C(=O)O)C(C(=O)NC2CCCCC2)C1 (configuration not stated)	?	3.6	18.9µM*	31.6µM*	50.1µM*	56.2µM*
N#Cc1cccc(NC(=O)N2CC[C@@]3(CCCN(C(=O)c4cc(C(F)(F)F)cc(C(F)(F)F)c4)C3)C2)c1	.	.	.	-1.3%[12.7 µM]	.	.
COc1ccc(NC(=O)C2(C)CCN2Cc2csc3ccccc23)cc1OC (configuration not stated)	.	14.9	1.9%	.	.	.
CCNC(=S)N/N=C(\C)c1ccc2ccccc2c1	.	.	.	?	35.5µM*	.
O=C(NCCCN1CCN(c2cccc(Cl)c2)CC1)Nc1ccccc1C(F)(F)F	8.3%	.	.	-9.4%[59 µM]	-24.2%	?
O=C(Cc1ccccc1)N(Cc1cccnc1)c1nc2c(F)cc(F)cc2s1	0.7%	.	.	7.4%[59 µM]	-10.1%	-21.8%
Cc1cccnc1Nc1nc(-c2ccc(O)c(O)c2)cs1	?	-2.0	?	11.2µM*	39.8µM*	44.7µM*
O=C(c1ccc(Br)cc1)N1CCN(CCc2ccncc2)CC1	39.6%	.	.	4.2%[59 µM]	-21.0%	-7.6%
CCCNc1ncnc2c1c(-c1ccccc1)cn2-c1ccccc1	31.0%	.	.	-0.2%[59 µM]	1.8%	-28.4%
Cc1ccnc2nc(C(=O)Nc3nc(-c4ccccn4)cs3)nn12	58.6%	?	-29.6%	20.2%[12.7 µM]	3.16µM*	22.4µM*
SMILES	HP1b chromo inh	PI5P4K alpha inh	PLK1 PBD inh	G9a block	BAZ2B inh	JMJD2A Tudor inh
CCOc1ccc(-n2nnnc2SCC(=O)Nc2ccc(NC(C)=O)cc2)cc1	49.5%	0.8	2.1%	-3.0%	-3.9%	3.8%
CCc1ccc2occ(CC(=O)Nc3ccc(C)c(C)c3)c2c1	27.3%	.	.	-13.8%[59 µM]	-1.8%	28.8%
COc1cc(NS(=O)(=O)c2ccc3c(c2)CC(C)N3C(=O)C2CCC2)cc(OC)c1OC (configuration not stated)	13.9%	.	.	-2.6%[59 µM]	-15.5%	-25.4%
Cc1cccc(NC(=O)CSc2nc(N)cc(N)n2)c1	23.6%	-6.1	-1.4%	-7.9%[59 µM]	-0.8%	4.1%
C/C(=N\NC(=O)c1ccncc1)c1ccc(N(C)C)cc1	-10.2%	-29.8	26.7µM*	-6.0%	-2.4%	17.8µM*
CN(c1ccccc1)S(=O)(=O)c1ccc(C(=O)Nc2nnc(C3CC3)o2)cc1	12.4%	-2.3	6.2%	8.0%	?	-23.8%
CCOc1ccc(CN(C)CCc2ccccn2)cc1	25.1µM*	0.6	-5.9%	17.8µM*	56.2µM*	17.8µM*
O=C(CN1CCCCCC1)NC(c1ccccc1)c1ccccc1	?	-2.1	-5.8%	7.94µM*	79.4µM*	22.4µM*
CCNc1ccc(S(=O)(=O)N(C)C)cc1NCC(=O)Nc1ccc(Br)cc1F	-27.5%	9.4	-12.2%	14.1µM*	?	?
CC(=O)Nc1ccc(NC(=S)Nc2ccccc2)cc1	26.2%	0.2	-11.1%	-29.4%	11.2%	-6.8%
COc1cc(/C=N/NC(=O)CCN2CCN(C(c3ccccc3)c3ccccc3)CC2)ccc1O	-11.9%	0.5	-6.2%	79.4µM*	?	?
CN(CCC(=O)c1ccccc1)CCC(=O)c1ccccc1	14.4%	1.0	26.7µM*	31.6µM*	4.8%	-11.2%
CN(C1=C(NC(=O)c2ccc(Cl)cc2)C(=O)c2ccccc2C1=O)c1ccccc1	-91.4%	-7.8	9.7%	8.91µM*	8.91µM*	4.47µM*
Clc1ccc(Cn2ccc3ccccc32)cn1	28.3%[57 µM]	0.6	-9.2%	17.3%[2.33 µM]	5.4%	-6.2%[57.1 µM]
CCNc1nc(NCC)n2c(SCc3ccc(F)cc3)nnc2n1	4.2%	-0.7	-11.5%	10µM*	7.7%	-14.3%
COc1cc(CNCCN2CCOCC2)ccc1OCc1ccccc1Cl	15.9%	-0.8	-9.5%	.	-10.4%	-21.0%
Cc1ccc(NC2c3ncccc3C(=O)N2Cc2cccs2)cc1 (configuration not stated)	-9.5%	3.1	21.2µM*	44.7µM*	.	14.1µM*
Cc1cccc(NC(=O)c2ccc3c(c2)OCCO3)c1	-13.6%	-15.1	-7.6%	3.0%	-3.3%	-4.2%
COc1cccc(C(=O)/C=C2\NCCc3cc(OC)c(OC)cc32)c1	-20.0%	0.5	-6.0%	50.1µM*	?	?
